Results reported in paper PMC5540273 (PLoS ONE, 2017).

Assays:
Settings in all cases: concentration: 1 μM, replicates: in singlicate; n = 1
PKAC-beta = system: T1, PKAC-beta
T1 construct: gene PRKACB

PKMYT1 = system: PKMYT1
PKN1 = system: PKN1
PKN2 = system: PKN2
PLK1 = system: PLK1
PLK2 = system: PLK2
PLK3 = system: PLK3
PLK4 = system: PLK4
PRKCD = system: PRKCD
PRKCE = system: PRKCE
PRKCH = system: PRKCH
PRKCI = system: PRKCI
PRKCQ = system: PRKCQ
PRKD1 = system: PRKD1
PRKD2 = system: PRKD2
PRKD3 = system: PRKD3
PRKG1 = system: PRKG1
PRKG2 = system: PRKG2
PRKR = system: T2, PRKR
T2 construct: gene EIF2AK2

PRKX = system: PRKX
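Further: KINOMEscan kinase panel screen.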

Compound	%Inh (PKAC-beta) [%]	%Inh (PKMYT1) [%]	%Inh (PKN1) [%]	%Inh (PKN2) [%]	%Inh (PLK1) [%]	%Inh (PLK2) [%]	%Inh (PLK3) [%]	%Inh (PLK4) [%]	%Inh (PRKCD) [%]	%Inh (PRKCE) [%]	%Inh (PRKCH) [%]	%Inh (PRKCI) [%]	%Inh (PRKCQ) [%]	%Inh (PRKD1) [%]	%Inh (PRKD2) [%]	%Inh (PRKD3) [%]	%Inh (PRKG1) [%]	%Inh (PRKG2) [%]	%Inh (PRKR) [%]	%Inh (PRKX) [%]
COc1cc2ncnc(Nc3cccc(Br)c3)c2cc1OC.Cl [GI230329]	0	0	0	0	2	0	0	0	3	11	0	15	4	0	6	0	9	1	0	6
Cc1ccccc1Cn1ccn2c(=O)cc(N3CCOCC3)nc12 [GSK2269905]	1	0	0	0	0	0	0	0	0	7	20	0	0	0	9	0	19	0	0	0
Cc1nccc(-c2c(-c3ccc(F)cc3)ncn2CCCN2CCOCC2)n1.Cl [SB-282975]	0	0	19	1	44	21	5	3	31	11	0	21	14	25	2	7	10	26	0	0
Cl.Cl.Cl.N#Cc1ccc(CCNc2nccc(-c3cccc(CN4CCNCC4)c3)n2)cc1 [GSK2137462]	5	18	0	2	5	5	0	6	18	76	25	21	5	1	13	0	0	4	0	4
O=c1cc(N2CCOCC2)nc2n(Cc3ccccc3F)ccn12 [GSK2297428]	0	0	7	0	13	0	0	8	0	1	18	1	0	0	0	0	0	0	0	0
CCn1c(-c2ccccc2)nc2cnccc21 [SB-733416]	3	30	0	0	0	0	0	0	8	22	3	8	44	0	1	0	0	0	0	5
Cc1ccc(-c2nc(Nc3ccncc3)c3ccccc3n2)s1 [GSK189015]	18	19	26	20	0	0	0	0	15	0	29	20	29	18	14	22	12	0	0	19
CS(=O)(=O)CCNCc1nc(-c2ccc3ncnc(Nc4ccc(OCc5ccccc5)c(Cl)c4)c3c2)cs1.Cl [GW582764]	2	0	0	0	0	0	0	0	0	6	2	39	3	2	0	100	0	1	0	0
CNc1nc(-c2ccc3c(N)n[nH]c3c2)cc(N2C[C@@H](C(=O)Nc3ccccc3)CC[C@H]2C)n1 [GSK2298859]	66	0	0	0	0	0	0	0	16	0	0	10	0	0	20	0	18	32	0	97
O=C(Nc1n[nH]c2cc(-c3ccsc3)ccc12)C1CC1 [SB-732932]	18	9	56	4	2	24	0	0	0	0	0	0	41	82	0	0	0	8	0	1
Cc1ccccc1-c1cc(-c2c[nH]nc2-c2ccccn2)ccn1 [GW680061]	0	0	0	0	0	0	0	0	0	10	2	8	2	0	0	100	0	0	0	5
COc1cccc(CNC(=O)NC2CCN(c3ccnc(Nc4ccc(F)cc4)n3)C2)c1 (stereo not drawn) [GSK1379723]	0	2	4	0	0	0	0	0	0	9	2	10	0	0	0	14	0	0	0	6
CNc1cc(-c2ccc3c(N)n[nH]c3c2)nc(N)n1 [GSK2224810]	0	4	10	0	0	0	0	5	0	15	0	27	0	0	6	6	0	85	18	57
CC(=O)c1c(C)c2cnc(Nc3ccc(N4CCNCC4)cn3)nc2n(C2CCCC2)c1=O	6	23	0	15	0	0	0	6	18	55	0	5	0	0	0	0	9	0	0	0
COc1nccc(-c2c(-c3ccc(F)cc3)ncn2CCCN2CCOCC2)n1 [SB-282852]	16	0	0	0	0	0	13	20	38	0	0	23	0	21	6	0	10	24	10	0
COc1ccc(CSc2nnc(-c3ccc4c(c3)CCO4)o2)cc1	0	19	0	0	0	0	0	0	14	0	0	0	0	0	31	0	0	0	0	0
Cn1cncc1-c1cc2c(Nc3ccc(OCc4ccccc4)cc3)ncnc2cn1 [GW281179]	7	0	0	0	0	0	0	0	3	4	13	12	0	0	2	1	8	100	0	15
COc1ccc(CSc2nnc(-c3ccc4ncsc4c3)o2)cc1C(F)(F)F	1	22	0	0	0	4	0	2	13	0	0	0	10	17	7	11	0	0	3	0
COc1ccc(Nc2nccc(NCCNC(=O)Nc3cc(C)ccc3C)n2)cc1 [GSK1379899]	0	2	30	0	0	0	0	0	10	0	41	22	0	0	0	11	18	0	0	5
O=C(Nc1n[nH]c2nc(-c3ccco3)c(Br)cc12)C1CCN(Cc2ccccc2)C1.O=C(O)[C@H](O)[C@@H](O)C(=O)O (stereo not drawn) [SB-742034]	15	8	0	41	3	24	5	22	35	1	14	34	4	14	0	18	0	2	5	0
CNCc1ccc2nc(NC(=O)c3ccc(C(C)(C)C)cc3)cn2c1	5	11	8	7	2	7	22	8	0	12	0	20	0	30	2	12	0	21	0	9
